The values below come from PubChem BioAssay (NCI).

About 83,000 compounds went through this panel and 20% of them were active in at least one assay; those are over-represented in the sample as a whole.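 96-well plates, one dose, 48 hours. Percent growth reported; active if below 10.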 Unmarked numbers belong to inactive results. Active and inactive are the calls of the source.

The subject of this assay is HL-60(TB) leukemia. As to the kind of experiment: NCI-60 one-dose screen, 48 h (100 = growth as untreated, 0 = no growth, -100 = all killed). Conditions: 10 µM unless noted.
Take `COc1cc(-c2nc(-c3nc4ccc(Cl)cc4[nH]3)cc3c2[nH]c2ccccc23)cc(OC)c1OC`: the growth is 68.7%.

In the case of `OCCOc1ccc(-c2cc(-c3ccccn3)nc(-c3ccccn3)c2)cc1`, the growth is -36.1% (active).

Take `CCc1ccc(/C=C/c2ccc(O)c3ncccc23)[n+](C)c1`: the growth is 104%.

As for `O=C(Cc1ccc(Nc2ccnc(C(F)(F)F)c2)cc1)N/N=C/c1ccccc1O`, the growth was 69.1%.

Regarding `COc1ccc(NC(=O)c2ccc3c(c2)nc(-c2ccc(Cl)cc2)n3-c2cc(C(C)(C)C)[nH]n2)cc1`, the growth was 96.8%.

As to `CCCCOC(=O)c1cc(O)c(O)c(O)c1`, the growth was 24.7%.

Regarding `O=S1(=O)C=C(c2ccccc2)C(c2ccccc2)=C1`, the growth was -16.3% (active).

With `O=c1c2ccccc2sc2c(N3CCCC3)nc3ccccc3c12`, the growth is 99.1%.

With `CCN(CC)CCCCCNc1cc(OC(=O)c2ccccc2)cc2cccnc12`, the growth was 79.8%.

Consider `O=C(CCl)c1ccc2c(c1)CCCC2`, for which the growth is 96.9%.

Turning to `O=C(N/N=C/c1ccccc1Cl)C(=O)Nc1cccc(C(F)(F)F)c1`, the growth is 106%.

Take `O=C1C(=O)N(Cc2ccc(-c3ccccc3)cc2)c2ccc(OC(F)(F)F)cc21`: the growth is 17.7%.

On to `CSC(=N\N=C\c1ccc(N(C)C)cc1)/N=C/N(C)C`, for which the growth was 105%.

Regarding `CC1=C(C(=O)Nc2ccc(F)cc2)C(c2ccc(Cl)cc2)C2=C(CC(C)(C)CC2=O)N1` (stereo not given), the growth is 104%.

Take `CSc1nc(N)c2[nH]c(-c3cc4ccccc4[nH]c3=O)nc2n1`: the growth was 88.8%.
